From PubChem BioAssay (NCI)
Compounds without any hit were thinned out: in the full panel of roughly 83,000, 20% have a hit.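 96-well plates, one dose, 48 hours. Percent growth reported; active if below 10.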 Values without a mark were called inactive. The source made the active and inactive calls.

Key:
Test in all cases: NCI-60 one-dose screen, 48 h (100 = growth as untreated, 0 = no growth, -100 = all killed)
Details in all cases: 10 µM unless noted
[1] = test system: SR leukemia
[2] = test system: RPMI-8226 leukemia
[3] = test system: OVCAR-8 ovarian
[4] = test system: OVCAR-5 ovarian
[5] = test system: OVCAR-4 ovarian
[6] = test system: SK-OV-3 ovarian
[7] = test system: IGROV1 ovarian
[8] = test system: OVCAR-3 ovarian
[9] = test system: HS 578T breast
[10] = test system: NCI/ADR-RES ovarian

Row | SMILES | growth [1] | growth [2] | growth [3] | growth [4] | growth [5] | growth [6] | growth [7] | growth [8] | growth [9] | growth [10]
1 | COc1cc2c(cc1OC)C(=O)/C(=C/c1cc(C)c(O)c(C)c1)S2 | 18.7% | 21.6% | 37% | 64.7% | 84.7% | 52.1% | 35.6% | -5.93% (active) | 36.8% | 15.3%
2 | COc1ccccc1/C=C1\Oc2cc(OCCN3CCCC3)ccc2C1=O | -8.89% (active) | 82.2% | 91.8% | 86.2% | 93.9% | 98.2% | 97.3% | 96.2% | 80.6% | 90.9%
3 | NS(=O)(=O)c1ccc(CCN2C(=O)C=CC2=O)cc1 | 91.6% | 102% | 104% | 106% | 97.7% | 110% | 104% | 106% | 108% | 99.6%
4 | Cc1cccc(-c2cn3ccnc3c(-c3ccc4ncn(Cc5ccccc5)c4c3)n2)c1 | 89% | 62.5% | 88.5% | 93.4% | 80.7% | 102% | 90.5% | 86% | 91.5% | 87.9%
5 | Cc1ccc(S(=O)(=O)NNC(=O)/C(=C\c2ccc(Cl)cc2)c2nc3ccccc3s2)cc1 | 72.8% | 87% | 88.1% | 110% | 94.2% | 105% | 91.4% | 96% | 98.1% | 97.8%
6 | O=S(=O)(NCCNc1nccc(-c2c(-c3cccc(F)c3)nc3sccn23)n1)c1ccccc1 | 29.3% | 43.5% | 33.9% | 79.6% | 40% | 57.2% | 4.9% (active) | 58.9% | 55.5% | 46.3%
7 | CCCCCCCCO/N=C\c1c2c(O)c3c(O)c(C)c4c(c3c1O)C(=O)C(C)(O/C=C\C(OC)C(C)C(OC(C)=O)C(C)C(O)C(C)C(O)C(C)/C=C\C=C(\C)C(=O)N2)O4 (stereo not given) | 6.26% (active) | 9.95% (active) | 24% | 48.8% | 29.4% | 30.5% | 23.4% | 22.2% | -2.52% (active) | 32.1%
8 | COc1cc2c3c(c4c5ccccc5[nH]c4c2c(OC)c1OC)C(=O)N(CCN1CCOCC1)C3=O | 21.5% | 39.5% | 31% | 99.7% | 70% | 83.2% | 53.9% | 76.4% | 66.6% | 45.8%
9 | COc1ccc2c(c1)oc1c(C)c3c(c(C)c12)C(=O)N(CCN1CCOCC1)C3=O | 85.8% | 92.2% | 92% | 92.6% | 103% | 114% | 91.4% | 106% | 102% | 104%
10 | COc1ccc(C/C(C)=C(/c2ccc(OCCCN(C)C)cc2)c2ccc(OC(C)=O)cc2)cc1 | 9.44% (active) | 79.2% | 95.5% | 85.7% | 79.6% | 88% | 58.4% | 91.1% | 64.1% | 92.3%
11 | Cc1c(C(=O)NCCC(=O)NO)sc2ncnc(Nc3ccc(NC(=O)Nc4cccc(C(F)(F)F)c4)cc3)c12 | 101% | 102% | 102% | 104% | 105% | 115% | 102% | 112% | 93.5% | 103%
12 | CCSCC1CC(O)(c2ccccc2)CC(c2ccc(F)cc2)O1 (stereo not given) | -22% (active) | 8.79% (active) | 21.3% | 86.6% | 24.5% | 25.9% | 48.5% | -13% (active) | -14.8% (active) | 24.6%
13 | CCc1ccc(-c2cn3ccnc3c(-c3ccc4ncn(Cc5ccccc5)c4c3)n2)cc1 | 50.1% | 44.6% | 69.2% | 85.1% | 64.9% | 99.4% | 75% | 68.8% | 78.2% | 58.8%
